A selection: hits, their analogues and other compounds. The true share with any hit is near 7.9%.
Lassa entry inh: inhibitors of Lassa virus binding or cell entry. Lassa virus pseudotype entry inhibition, cell reporter. Potency, µM (top dose mostly 37.9 µM), most hits filed as inhibitors. 300,000 compounds, 1.2% hits; calls by dose curve; tested in HEK293 cells; note: nearly all actives have a fitted effect of over 50% in size
MARV entry inh: inhibitors of Marburg virus binding or cell entry | Marburg virus pseudotyped entry inhibition, cell reporter | Potency, µM (series often up to 37.8 µM), most hits filed as inhibitors | 300,000 compounds, 1.8% hits | AID 540276; calls by dose curve; tested in HEK293 cells
HCV inh: blocks hepatitis C virus; 340,000 compounds, 3.4% hits; Huh7.5.1 HCVcc-Cre infection, luciferase reporter, 44 h; Potency, µM (top dose mostly 41.8 µM), most hits filed as inhibitors; AID 651820; active = well fitted inhibition curve with a large enough effect; inconclusive = small, poorly fitted or top-dose-only effect, or another doubt; inactive = no such curve, though single readings can be large or run the other way
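Antiviral activity was scored by luciferase reporter output from cells infected with HCVcc-Cre (~0.5 moi) in presence of compound, 44 h infection period, cells seeded 1,000/well 4 h prior.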
HCMV antiviral: blocks human cytomegalovirus replication; HFF cells, HCMV-luciferase reporter, 72 h; stronger effect = lower value; activity change, negative = inhibition, % at 57.5 µM; 410,000 compounds, 4.5% hits; AID 1259415; in the data active = activity change below about -60%; inconclusive = no clear call, values can overlap the other calls; inactive = above about -39%
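Luciferase read-out from HCMV-luciferase-infected HFFs (MOI 1 PFU/cell) 72 h post infection at 37C; compounds added after 16 h cell attachment; activity normalized between buffer-only basal and Salinomycin (10uM) inhibitor controls.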
FMDV inh: blocks foot and mouth disease virus | 410,000 compounds, 1.2% hits | Potency, µM (doses to about 57.9 µM), hits mostly inhibitors | FMDV antiviral cell-based qHTS; calls by dose curve; tested in HEK293T cells; note: read-out not given here; nearly all actives have a fitted effect of over 45% in size
Of the large screens only hits and unclear results are named; the others gave an inactive call.

COc1cc(C2C(C(=O)OCC(C)C)=C(C)N=C3SCCC(=O)N32)ccc1OCc1ccccc1 (centres undefined)	MARV entry inh inconclusive (no result: HCV inh)
CN(C)c1cc(N/N=C\c2ccccc2)nc(N(C)C)n1	HCV inh inconclusive (no result: Lassa entry inh, MARV entry inh)
Cc1ccc(S(=O)(=O)N(CCCN2CCCC2=O)Cc2cc3c(C)ccc(C)c3[nH]c2=O)cc1	MARV entry inh inconclusive, HCMV antiviral -64
Cc1noc(C)c1CSc1nc2ccccc2c(=O)n1-c1ccc(F)cc1F	MARV entry inh inconclusive, HCV inh inconclusive, FMDV inh inconclusive
Oc1cc(OCc2ccccc2)ccc1-c1[nH]ncc1-c1ccccc1	HCMV antiviral inconclusive
COc1ccc(-c2cc(C(=O)NCc3ccccc3)c3c(-c4ccccc4)[nH]nc3n2)cc1	none (no result: MARV entry inh, HCV inh)
COC(CNC(=O)C(=O)Nc1ccc2c(c1)N(S(=O)(=O)c1cccs1)CCC2)OC	HCV inh inconclusive
Cc1ccccc1NC(=O)NC1(C(=O)N2CCC(O)CC2)CCCCC1	none
CCOc1ccc(Oc2ccccc2NC(=O)CSCC(=O)Nc2cc(C)on2)cc1	Lassa entry inh inconclusive, MARV entry inh inconclusive, HCV inh 8.9µM, HCMV antiviral inconclusive, FMDV inh inconclusive
COc1ccccc1CNC(=O)C1CCN(C2=NS(=O)(=O)C(c3ccc(C)c(C)c3)=C2C)CC1	HCMV antiviral -64, FMDV inh inconclusive (no result: MARV entry inh, HCV inh)
CSc1ncnc2c1cnn2-c1ccc(C)cc1C	none
CCOc1cccc(CC(=O)N2CCc3c([nH]c4ccccc34)C2c2ccc(C)cc2)c1OCC (centres undefined)	Lassa entry inh inconclusive (no result: MARV entry inh, HCV inh)
O=C(NC(c1ccc(Cl)cc1)c1ccsc1)C1CCN(Cc2ccc(Oc3ccccc3)cc2)CC1 (centres undefined)	none (no result: Lassa entry inh, MARV entry inh, HCV inh)
CC(C)=C[C@H]1C[C@H](C)[C@H]2CC[C@H](C)c3c(O[C@@H]4OC[C@@H](O)[C@H](O)C4O)c(O)c(C)c1c32 (some centres undefined)	HCV inh inconclusive, HCMV antiviral inconclusive (no result: Lassa entry inh, MARV entry inh)
CC(Sc1ccc(S(=O)(=O)N2CCOCC2)cn1)c1ccccc1Cl (centres undefined)	Lassa entry inh 8.9µM, MARV entry inh inconclusive
O=C(NCc1ccccc1Cl)C1CCN(S(=O)(=O)c2ccc3c(c2)CCCN3C(=O)C2CCC2)CC1	Lassa entry inh inconclusive, FMDV inh inconclusive (no result: MARV entry inh, HCV inh)
COc1ccc(-c2csc(NC(C)c3nc4cc(C(F)(F)F)ccc4n3CCOCCO)n2)cc1 (centres undefined)	HCV inh 8.9µM, FMDV inh inconclusive (no result: Lassa entry inh, MARV entry inh)
COC(=O)C[C@@H]1OC[C@H](Cc2ccccc2)N1S(=O)(=O)c1ccc(C)cc1	none (no result: Lassa entry inh, MARV entry inh, HCV inh)
CCOC(=O)c1ccc(N2C(=O)c3n[nH]c(C)c3C2c2cccc(Br)c2)cc1 (centres undefined)	Lassa entry inh inconclusive, MARV entry inh inconclusive (no result: HCV inh)
Cc1nn(C)c(C(=O)Nc2ccc(S(=O)(=O)NC34CC5CC(CC(C5)C3)C4)cc2)c1Br	Lassa entry inh inconclusive, MARV entry inh inconclusive, HCV inh 10µM (no result: HCMV antiviral)
CCn1cc(C(=O)NCc2cccc(C(F)(F)F)c2)c(=O)c2ccc(C)nc21	HCMV antiviral -69 (no result: Lassa entry inh, MARV entry inh)
COC(=O)c1ccc(/C=N/NC(=O)CNc2cccc(C)c2)cc1	Lassa entry inh inconclusive, HCV inh inconclusive
CCN1C(=S)SC(=O)C1=C1C=C(C)N(CCO)C(C)=C1	Lassa entry inh inconclusive, MARV entry inh inconclusive, HCMV antiviral -68 (no result: FMDV inh)
COc1ccc(OC)c(NC(=O)c2ccc(N3C(=O)C4CC=C(C)CC4C3=O)cc2)c1 (centres undefined)	HCMV antiviral inconclusive (no result: Lassa entry inh, MARV entry inh)
CC(C)NC(=O)c1cc(-c2ccc(F)cc2OC(C)C)n[nH]1	none (no result: Lassa entry inh, MARV entry inh, HCV inh)
Cc1csc(NC(=O)CSc2nc3[nH]c(=O)cc(O)c3s2)n1	Lassa entry inh inconclusive, MARV entry inh inconclusive, HCV inh 10µM, HCMV antiviral inconclusive
COC(=O)c1ccc(NC(=O)CC2C(=O)N(c3ccc(F)cc3)C(=O)N2Cc2ccc(OC)cc2)cc1 (centres undefined)	none (no result: MARV entry inh, HCV inh)
Cc1ccc(NC(=O)COC(=O)/C(=C/c2cccs2)c2cccs2)cc1S(=O)(=O)N(C)C	Lassa entry inh 11µM, MARV entry inh inconclusive, HCV inh inconclusive
CCOc1ccc(CCNC(=O)c2cc3sccc3n2CC)cc1OCC	Lassa entry inh 15µM, MARV entry inh inconclusive, HCV inh 7.9µM, FMDV inh inconclusive
COc1ccc2c(c1)CCC1C2=NN(/C(C)=C/C(C)=O)C1c1cccc(F)c1 (centres undefined)	MARV entry inh inconclusive, HCV inh 11µM
Cc1c(C(=O)Nc2ccccc2)cn2c(nc3ccccc32)c1C#N	MARV entry inh inconclusive
CCOc1ccc(CCNC(=O)NCc2noc3ccc(C)cc23)cc1	none (no result: MARV entry inh, HCV inh)
CCn1ncc([C@@H]2C[C@H]3CN(Cc4cccc(Cl)c4)C(=O)[C@]34CCCN24)c1C	none
CCC(Sc1nc2ncccc2[nH]1)C(=O)NCCc1ccccc1 (centres undefined)	HCMV antiviral -61 (no result: Lassa entry inh, MARV entry inh)
Cc1cc(C)c2nc3nc(C)c(C)cc3c(N)c2c1	Lassa entry inh inconclusive, MARV entry inh inconclusive, HCMV antiviral -99
C=CS(=O)(=O)c1c2cc(OC)ccc2nc2ccc(OC)cc12	Lassa entry inh inconclusive, MARV entry inh inconclusive, HCV inh inconclusive, HCMV antiviral inconclusive, FMDV inh 28µM
Clc1ccc(CSC(Cn2ccnc2)c2ccc(Cl)cc2Cl)cc1 (centres undefined)	Lassa entry inh inconclusive, MARV entry inh inconclusive, HCMV antiviral inconclusive, FMDV inh inconclusive
COc1ccc(NC(=O)C[C@H]2C(=O)N(CCc3ccccc3)C[C@@H]2CSC)cc1	none (no result: MARV entry inh, HCV inh)
COc1ccc2cc(C(=O)N/N=C/c3sc4ccccc4c3O)ccc2c1	Lassa entry inh inconclusive, MARV entry inh inconclusive, HCV inh inconclusive, HCMV antiviral -98, FMDV inh inconclusive
COc1ccccc1OCC(=O)Nc1nc2c(s1)CCCC2	HCMV antiviral -67 (no result: Lassa entry inh, MARV entry inh)
